Reference: PubChem BioAssay (NCI)
This is part of a sample that, as a whole, favours compounds with a hit. Of some 83,000 tested, about 20% had one in any assay.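 The test compound was applied at a single concentration to cells in 96-well plates for 48 hours, and percent growth was recorded.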 Unmarked numbers belong to inactive results. The source made the active and inactive calls. The calls were made as follows: active = growth percent below 10; inactive = the rest.

tested on: HL-60(TB) leukemia; assay: NCI-60 one-dose screen, 48 h (100 = growth as untreated, 0 = no growth, -100 = all killed); conditions: 10 µM unless noted

Q: How did the growth turn out when `N/C(=C\C(=O)n1nc(-c2ccccc2)cc1N)c1ccccc1` was run?
A: 1.71% (active)

Q: For `OB(O)c1cccc(-c2nc3ccc4[nH]ncc4c3c3c2CCCC3)c1F`, which growth is on record?
A: 32.1%

Q: With `CCN1C(=O)N(c2ccccc2)C2NN=c3s/c(=C4\C(=O)N(C(C)C)c5ccccc54)c(=O)n3C21` (configuration not stated) as the molecule, how does the growth read?
A: -16.1% (active)

Q: How did the growth turn out when `CSc1nnc(-c2cnn3c2NC(c2ccccc2)C3)n1-c1ccc(C(F)(F)F)cc1` (configuration not stated) was run?
A: 73.6%

Q: With `Cc1cc(SCc2ccc(Cl)cc2Cl)nc(SCc2ccc(Cl)cc2Cl)n1` as the molecule, how does the growth read?
A: 95.6%

Q: For `Fc1ccc2[nH]cc(-c3nonc3-c3c[nH]c4ccc(Br)cc34)c2c1`, which growth is on record?
A: 34.5%

Q: `CC[C@@H]1NC(=O)[C@@H]2CCCCN2C(=O)[C@@H]2CCCN2C(=O)[C@@H](NC(=O)[C@H](Cc2cc(F)cc(F)c2)NC(=O)Nc2ccc(C3CC3)cc2F)[C@H](C)OC(=O)[C@@H]2C[C@@H](C)CN2C1=O` was tested. Which growth did it give?
A: 5.69% (active)

Q: With `COc1cc(CNC(=O)CCCC/C=C/C(C)C)ccc1OCc1nnc(Nc2ccccc2F)o1` as the molecule, how does the growth read?
A: 89.7%

Q: With `COc1ccc(C(=O)c2cc(OC)c(OC)c(OC)c2)cc1/C=C/C(=O)c1ccc(OC)c(OC)c1` as the molecule, how does the growth read?
A: 19.1%

Q: With `O=S(=O)(Nc1ncccn1)c1ccc(NC2Nc3nc4ccccc4nc3S2)cc1` (configuration not stated) as the molecule, how does the growth read?
A: 101%

Q: With `C[C@H](NC(=O)[C@@H](C)N)[C@H](Oc1ccc2c(cnn2-c2ccc(F)cc2)c1)c1ccc2c(c1)OCCO2` as the molecule, how does the growth read?
A: 25.8%

Q: `CCNc1cc(-c2cccc(OC(F)(F)F)c2)nc2ccc(N3CCCC3)cc12` was tested. Which growth did it give?
A: -47.1% (active)
